From PubChem BioAssay (NCI)
The panel holds about 79,000 compounds, 15% with a hit somewhere; the sample as a whole holds those more often. Active and inactive are the calls of the source. Cut-off read from the data, not from the text of the source: active = growth inhibition above about 70%; inactive = the rest.

What was measured:
[1] = NCI Yeast Anticancer Drug Screen. Data for the rad52 strain (AID 147);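 note: 0% = growth of vehicle-treated control cultures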; settings: S. cerevisiae rad52 mutant growth inhibition, hits give high values
Method in brief: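 Growth of repair-deficient yeast cells was compared between compound-treated and vehicle-treated cultures to give percent inhibition.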

[2] = NCI Yeast Anticancer Drug Screen. Data for the wt1 strain (AID 149);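 note: 0% = growth of vehicle-treated wt1 cultures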; settings: S. cerevisiae wt1 strain (SPY 50644) growth inhibition, hits give high values
Method in brief: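 Measured: growth of wt1 yeast under compound versus vehicle treatment, reported as inhibition.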

[3] = NCI Yeast Anticancer Drug Screen. Data for the rad50EPP+ strain (AID 151);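 note: 0% = growth of vehicle-treated control cultures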; settings: S. cerevisiae rad50 mutant strain, hits give high values
Method in brief: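 Measured: growth inhibition of rad50EPP+ yeast. Reference: vehicle-treated controls. Screen uses strains with defined genetic alterations in DNA damage repair or cell cycle control.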

[4] = NCI Yeast Anticancer Drug Screen. Data for the mgt1 strain (AID 153); settings: S. cerevisiae mgt1 mutant growth inhibition, hits give high values
Method in brief: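 Compounds were applied to mgt1 mutant yeast, and growth was then compared against vehicle-treated control cultures to give percent inhibition.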

[5] = NCI Yeast Anticancer Drug Screen. Data for the rad50 strain (AID 155);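 note: 0% = growth of vehicle-only cultures of the same strain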; settings: S. cerevisiae rad50 strain growth inhibition, hits give high values
Method in brief: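 Growth of the mutant yeast was measured after compound exposure and referenced to vehicle-treated cultures.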

[6] = NCI Yeast Anticancer Drug Screen. Data for the mec2-1 strain (AID 157); settings: S. cerevisiae mec2-1 strain, hits give high values
Method in brief: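 Compounds were applied to mec2-1 yeast cells. Their growth was then compared with that of vehicle-treated cultures to give growth inhibition.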

[7] = NCI Yeast Anticancer Drug Screen. Data for the rad14 strain (AID 159);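 note: 0% = growth of vehicle-treated control cultures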; settings: S. cerevisiae rad14 strain growth inhibition, hits give high values
Method in brief: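 Here, inhibition of yeast growth was measured after compound exposure, using a strain with a genetic defect in DNA damage repair and vehicle-treated cultures as the reference.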

[8] = NCI Yeast Anticancer Drug Screen. Data for the sgs1 mgt1 strain (AID 161);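 note: 0% = growth of cultures given vehicle only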; settings: S. cerevisiae sgs1 mgt1 strain, hits give high values
Method in brief: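 Yeast cells carrying a defined DNA-repair defect were exposed to test compounds. Growth inhibition was measured relative to vehicle-treated controls.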

[9] = NCI Yeast Anticancer Drug Screen. Data for the CLN2oe strain (AID 163);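 note: 0% = growth of vehicle-only control cultures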; settings: S. cerevisiae CLN2oe strain, hits give high values
Method in brief: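 Cells of an engineered yeast line with disturbed cell-cycle regulation are treated with compound. Inhibition of growth is then calculated relative to the vehicle-treated reference.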

[10] = NCI Yeast Anticancer Drug Screen. Data for the cln2 rad14 strain (AID 165);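 note: 0% = growth equal to vehicle treated cultures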; settings: S. cerevisiae cln2 rad14 strain, hits give high values
Method in brief: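 Strain: cln2 rad14 yeast, altered in cell cycle control and DNA damage repair. Read-out: growth inhibition vs vehicle.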

[11] = NCI Yeast Anticancer Drug Screen. Data for the bub3 strain (AID 167); settings: S. cerevisiae bub3 mutant strain, hits give high values
Method in brief: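 Whole-cell yeast assay. The mutant strain was incubated with compounds, and growth inhibition was determined by comparison with vehicle-treated cells.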

[12] = NCI Yeast Anticancer Drug Screen. Data for the wt2 strain (AID 169);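 note: 0% = growth of vehicle-treated yeast cultures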; settings: S. cerevisiae wt2 strain growth inhibition, hits give high values
Method in brief: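 Growth of compound-treated yeast is measured and expressed as inhibition relative to vehicle-only controls.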

[13] = NCI Yeast Anticancer Drug Screen. Data for the mlh1 strain (AID 171);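 note: 0% = growth of vehicle-treated control cultures of the same strain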; settings: S. cerevisiae mlh1 strain growth inhibition, hits give high values
Method in brief: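 Test agents were incubated with yeast bearing a defined DNA damage repair or cell cycle control alteration; values are growth inhibition normalised to vehicle-treated cultures.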

[14] = NCI Yeast Anticancer Drug Screen. Data for the sgs1 strain (AID 173);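 note: 0% = growth of vehicle-only control cultures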; settings: S. cerevisiae sgs1 mutant, hits give high values
Method in brief: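 Strain with an altered DNA repair or cell cycle pathway exposed to compound. Growth then measured. Value = inhibition versus vehicle control.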

[15] = NCI Yeast Anticancer Drug Screen. Data for the mlh1 rad18 strain (AID 175); settings: S. cerevisiae mlh1 rad18 strain growth inhibition, hits give high values
Method in brief: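 A repair-deficient yeast strain is exposed to test compound, and growth is scored relative to vehicle-treated controls.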

[16] = NCI Yeast Anticancer Drug Screen. Data for the rad18 strain (AID 177); settings: S. cerevisiae rad18 mutant growth inhibition, hits give high values
Method in brief: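 DNA-repair-defective yeast; compound treatment; growth inhibition scored against vehicle.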

[17] = at 5.0 µM (retest, dose inferred, filed as 0.5)
[18] = at 50.0 µM (retest, dose inferred, filed as 5.0)

Measured: growth inhibition

O=C(Cc1csc2[n+]1C(=O)/C(=C/c1ccc(Cl)cc1)S2)Nc1ccccc1
inactive: [1]; at 1.2 µM 15% | [1]; at 3.7 µM 4% | [1]; at 11.0 µM 20% | [1]; at 33.0 µM 49% | [2]; at 1.2 µM -84% | [2]; at 3.7 µM -1% | [2]; at 11.0 µM 0% | [2]; at 33.0 µM 16% | [2]; at 100.0 µM 60% | [3]; at 1.2 µM 2% | [3]; at 3.7 µM 8% | [3]; at 11.0 µM 34% | [3]; at 33.0 µM 65% | [4]; at 1.2 µM -1% | [4]; at 3.7 µM 1% | [4]; at 11.0 µM 7% | [4]; at 33.0 µM 54% | [5]; at 1.2 µM -2% | [5]; at 3.7 µM 1% | [5]; [17] 24% | [5]; at 11.0 µM 9% | [5]; at 33.0 µM 43% | [6]; at 1.2 µM -3% | [6]; at 3.7 µM 5% | [6]; [17] 25% | [6]; at 11.0 µM 13% | [6]; at 33.0 µM 39% | [6]; at 100.0 µM 62% | [7]; at 1.2 µM 0% | [7]; at 3.7 µM 4% | [7]; at 11.0 µM 10% | [7]; at 33.0 µM 33% | [7]; at 100.0 µM 69% | [8]; [17] 2% | [9]; at 1.2 µM -6% | [9]; at 3.7 µM -14% | [9]; at 11.0 µM -12% | [9]; at 33.0 µM 8% | [9]; at 100.0 µM 47% | [10]; [17] 42% | [11]; at 1.2 µM -8% | [11]; at 3.7 µM -8% | [11]; at 11.0 µM -7% | [11]; at 33.0 µM 11% | [11]; at 100.0 µM 12% | [12]; at 1.2 µM -3% | [12]; at 3.7 µM -3% | [12]; at 11.0 µM 7% | [12]; at 33.0 µM 60% | [13]; at 1.2 µM -1% | [13]; at 3.7 µM 1% | [13]; at 11.0 µM 8% | [13]; at 33.0 µM 52% | [14]; at 1.2 µM 2% | [14]; at 3.7 µM 11% | [14]; at 11.0 µM 32% | [15]; [17] 20% | [16]; at 1.2 µM 0% | [16]; at 3.7 µM 5% | [16]; at 11.0 µM 21% | [16]; at 33.0 µM 56% | [16]; at 100.0 µM 69%
active: [1]; at 100.0 µM 87% | [3]; at 100.0 µM 75% | [4]; at 100.0 µM 87% | [5]; [18] 98% | [5]; at 50.0 µM 98.5% | [5]; at 100.0 µM 78% | [6]; [18] 99% | [6]; at 50.0 µM 98.8% | [8]; [18] 96% | [8]; at 50.0 µM 98.9% | [10]; [18] 98% | [10]; at 50.0 µM 98.5% | [11]; [17] 97% | [11]; [18] 99% | [11]; at 50.0 µM 98.8% | [12]; at 100.0 µM 82% | [13]; at 100.0 µM 75% | [14]; at 33.0 µM 72% | [14]; at 100.0 µM 89% | [15]; [18] 98% | [15]; at 50.0 µM 98.3%
